Experimental data reported in PubChem BioAssay AID1159580 (chemical genetic matrix, 2015).
Several values for one entry are separate records, joined by “and”; a condition that tells them apart may be missing. Identical values can stand only once. The whole screen tested about 5,500 compounds, of which about 2,000 (36%) were called active. About 18% were inconclusive and are not listed. Rule as the data show it: active = normalized growth mostly below about 0.91 (no sharp cut-off); inconclusive = no clear call, values can overlap the other calls; inactive = mostly above about 0.92. The list shows a part of the results.

Test: chemical genetic growth profiling, strain panel (AID 1159580);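 also: tested at 20 µM; growth read once vehicle control cultures reached saturation at 30 °C; 1 = growth at the plate median or of vehicle wells; lower values mean less growth of the strain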
Details: S. cerevisiae deletion strains, growth OD

Measured: normalized growth

Oc1c(Cl)cc(Cl)cc1Sc1cc(Cl)cc(Cl)c1O
0.951 (inactive) and 0.106 (active): locus YJL095W, strain BCK1, stronger effect = lower value
active: locus YAL021C, strain ccr4, stronger effect = lower value 0.067 | locus YAL026C, strain drs2, stronger effect = lower value 0.0634 | locus YAL030W, strain snc1, stronger effect = lower value 0.0557 | locus YBL061C, strain skt5, stronger effect = lower value 0.0575 | locus YBR009C, strain hhf1, stronger effect = lower value 0.061 | locus YBR023C, strain chs3, stronger effect = lower value 0.0607 | locus YBR171W, strain sec66, stronger effect = lower value 0.077 | locus YBR231C, strain swc5, stronger effect = lower value 0.0615 | locus YBR279W, strain paf1, stronger effect = lower value 0.0577 | locus YCL011C, strain gbp2, stronger effect = lower value 0.0589 | locus YCL016C, strain dcc1, stronger effect = lower value 0.064 | locus YCL069W, strain vba3, stronger effect = lower value 0.0603 | locus YCR088W, strain abp1, stronger effect = lower value 0.0604 | locus YDL005C, strain med2, stronger effect = lower value 0.0721 | locus YDL040C, strain nat1, stronger effect = lower value 0.0555 | locus YDR001C, strain nth1, stronger effect = lower value 0.0578 | locus YDR069C, strain doa4, stronger effect = lower value 0.0618 | locus YDR137W, strain rgp1, stronger effect = lower value 0.09 | locus YDR159W, strain sac3, stronger effect = lower value 0.0888 | locus YDR195W, strain ref2 0.123 | locus YDR297W, strain sur2, stronger effect = lower value 0.0581 | locus YDR334W, strain swr1, stronger effect = lower value 0.0632 | locus YDR335W, strain msn5, stronger effect = lower value 0.0596 | locus YDR392W, strain spt3, stronger effect = lower value 0.081 | locus YEL003W, strain gim4, stronger effect = lower value 0.0535 | locus YEL037C, strain rad23, stronger effect = lower value 0.0573 | locus YEL061C, strain CIN8 (second series), stronger effect = lower value 0.0607 | locus YER015W, strain faa2, stronger effect = lower value 0.0587 | locus YER016W, strain bim1, stronger effect = lower value 0.0576 | locus YER111C, strain swi4, stronger effect = lower value 0.0718 | locus YER155C, strain BEM2 (second series), stronger effect = lower value 0.0937 | locus YFR010W, strain ubp6, stronger effect = lower value 0.0679 | locus YGL167C, strain pmr1, stronger effect = lower value 0.0712 | locus YGL173C, strain kem1, stronger effect = lower value 0.0685 | locus YGL227W, strain vid30, stronger effect = lower value 0.0624 | locus YGL240W, strain doc1, stronger effect = lower value 0.0755 | locus YGL253W, strain hxk2, stronger effect = lower value 0.0537 | locus YHR013C, strain ard1, stronger effect = lower value 0.105 | locus YHR027C, strain rpn1, stronger effect = lower value 0.0591 | locus YHR079C, strain IRE1, stronger effect = lower value 0.129 | locus YHR142W, strain chs7, stronger effect = lower value 0.0784 | locus YJL092W, strain hpr5, stronger effect = lower value 0.0598 | locus YJL095W, strain BCK1 (second series), stronger effect = lower value 0.0564 | locus YJL115W, strain asf1, stronger effect = lower value 0.0719 | locus YJL129C, strain trk1, stronger effect = lower value 0.0818 | locus YJL154C, strain vps35, stronger effect = lower value 0.0607 | locus YJL164C, strain tpk1, stronger effect = lower value 0.0913 | locus YJL166W, strain qcr8, stronger effect = lower value 0.0591
0.99 (inactive) and 0.152 (active): locus YHR030C, strain SLT2, stronger effect = lower value
inactive: locus YBR021W, strain FUR4, stronger effect = lower value 0.989 | locus YBR229C, strain ROT2, stronger effect = lower value 0.998 | locus YCL029C, strain bik1, stronger effect = lower value 0.964 | locus YDL035C, strain GPR1, stronger effect = lower value 1.05 | locus YDL074C, strain BRE1, stronger effect = lower value 0.979 | locus YDL101C, strain DUN1, stronger effect = lower value 0.978 | locus YDL185W, strain tfp1, stronger effect = lower value 0.966 | locus YDL192W, strain arf1, stronger effect = lower value 0.992 | locus YDR101C, strain arx1, stronger effect = lower value 0.978 | locus YDR150W, strain NUM1, stronger effect = lower value 0.982 | locus YDR162C, strain NBP2, stronger effect = lower value 1.01 | locus YDR318W, strain mcm21, stronger effect = lower value 0.98 | locus YDR388W, stronger effect = lower value 0.983 | locus YDR502C, strain sam2, stronger effect = lower value 0.985 | locus YEL061C, strain CIN8, stronger effect = lower value 0.988 | locus YER110C, stronger effect = lower value 0.964 | locus YER155C, strain BEM2, stronger effect = lower value 0.985 | locus YER167W, strain BCK2, stronger effect = lower value 0.996 | locus YGL078C, strain dbp3, stronger effect = lower value 0.984 | locus YGL086W, strain mad1, stronger effect = lower value 0.995 | locus YGL248W, strain PDE1, stronger effect = lower value 0.981 | locus YGR078C, strain PAC10, stronger effect = lower value 0.981 | locus YGR135W, strain pre9, stronger effect = lower value 0.98 | locus YGR229C, strain SMI1, stronger effect = lower value 1.02 | locus YGR252W, strain gcn5, stronger effect = lower value 1.03 | locus YHR079C, strain IRE1 (second series), stronger effect = lower value 0.966 | locus YHR094C, strain hxt1, stronger effect = lower value 0.976 | locus YHR129C, strain ARP1, stronger effect = lower value 0.994 | locus YHR200W, strain rpn10, stronger effect = lower value 0.97 | locus YIL066C, strain RNR3, stronger effect = lower value 1.01 | locus YIL073C, strain SPO22, stronger effect = lower value 0.942 | locus YIL125W, strain kgd1, stronger effect = lower value 0.996 | locus YIR030C, strain dcg1, stronger effect = lower value 1.01 | locus YJL134W, strain LCB3, stronger effect = lower value 0.989 | locus YJL168C, strain set2, stronger effect = lower value 0.984 | locus YJL187C, strain SWE1 (second series), stronger effect = lower value 0.969 | locus YJR043C, strain POL32, stronger effect = lower value 1.05
